From PubChem BioAssay
The list is not random: actives were taken first. Their share in the collection is about 1.8%.
Myeloid diff 2 – promotes myeloid progenitor differentiation; ER-HoxA9 myeloid progenitors, lysozyme-GFP differentiation, flow cytometry; actives 1% (n = 360,000); AID 624256; calls only at 10 µM;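 active = normalized GFP-positive differentiation at or above the plate's own cutoff, the solvent-only control mean plus 3 SD; inconclusive = no clear call, values can overlap the other calls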;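 note: cells exposed to compound for four days before flow analysis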
NPR2 activator – GC-B (human) receptor activation; P20594; HEK293-GC-B cells, CNP EC30, cGMP TR-FRET; 0% at EC30 CNP, 100% saturating CNP; activation, % at 10 µM; actives 0.11% (n = 370,000); AID 1920062;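 active = activation at 10 µM reaching about 35% in either raw or pattern-adjusted values, limit read from the data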
GC-A act – GC-A (human) enzyme activation; P16066; HEK293 GC-A cells, cGMP TR-FRET, EC30 ANP; 0% at EC30 ANP, 100% saturating ANP; activation, % at 10 µM; actives 0.14% (n = 370,000); in the data active = activation above about 40%
Exocytosis inh – blocks lytic granule exocytosis. actives 0.66% (n = 360,000). AID 651702. TALL-104 LAMP-1 surface exposure, flow cytometry; cells stimulated with thapsigargin and PMA. inhibition, % at 10 µM;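 active = inhibition above about 55%, limit read from the data; inconclusive = no clear call, values can overlap the other calls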
Granule exo CP1 – lytic granule exocytosis inhibition | shares compounds with Exocytosis inh | TALL-104 cells, LAMP-1 externalization, flow cytometry; stimulated with PMA plus thapsigargin | inhibition, % at 10 µM | actives 11% (n = 1,500); in the data active = inhibition above about 60%;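 note: 0% = stimulated vehicle wells and 100% = unstimulated wells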
* = called active by the depositor.

How did C#CCNC(=O)C1=C[C@@H](c2coc3ccccc3c2=O)C[C@@H](OCc2ccc(CO)cc2)O1 do in these assays?
Myeloid diff 2: inactive; NPR2 activator: -1; GC-A act: -1; Exocytosis inh: 88*; Granule exo CP1: -5

What do the screens show for `c1ccc(OCCN2CCN(C(c3ccccc3)c3ccccc3)CC2)cc1`?
Myeloid diff 2: inactive; NPR2 activator: -4; GC-A act: 2; Exocytosis inh: 84*; Granule exo CP1: -5

What do the screens show for `COC(=O)[C@H](C(C)C)N1CCc2nnn(Cc3ccccc3)c2-c2cc(F)ccc2S1(=O)=O`?
NPR2 activator: 1; GC-A act: -1

How did CC(C)(C)OC(=O)N(CCc1ccccc1)Cc1cccc(OCc2cccc(NC(=O)c3ccccc3)c2)c1 do in these assays?
Myeloid diff 2: inactive; NPR2 activator: 0; GC-A act: 0; Exocytosis inh: -6

How did CCCS(=O)(=O)c1c(S(=O)(=O)CCC)c2ccc(C(N)=O)cn2c1C(=O)OC do in these assays?
Myeloid diff 2: inactive; NPR2 activator: 14; GC-A act: 15; Exocytosis inh: -2

Results for CC(C)CN1C(=O)[C@@]2(CC(=O)N(C)C2c2ccccc2)c2cc(-n3cc(CN(C)C)nn3)ccc21 (stereo not given in full) ?
NPR2 activator: -2; GC-A act: 6

How did Cc1ccsc1/C=c1\sc2ncnn2c1=O do in these assays?
Myeloid diff 2: inactive; NPR2 activator: 1; GC-A act: 18; Exocytosis inh: -2

How did CCOC(=O)C1(CCOc2ccccc2)CCN(Cc2ccc(OCC)c(CO)c2)CC1 do in these assays?
Myeloid diff 2: inactive; NPR2 activator: 2; GC-A act: -5; Exocytosis inh: 81*; Granule exo CP1: -12

How did Cc1ccc(CNc2nc(-c3cccnc3)nc3ccccc23)cc1 do in these assays?
Myeloid diff 2: inactive; NPR2 activator: 57*; GC-A act: 56*; Exocytosis inh: 105*; Granule exo CP1: -5

Results for CCC1=C2CC[C@H]3C(=O)N(C)C(=O)[C@H]3[C@H]2[C@@]2(Cc3ccccc3)C(=NCC(=O)OC)OC(=O)N2C1=O ?
Myeloid diff 2: inactive; NPR2 activator: 1; GC-A act: 3; Exocytosis inh: 84*; Granule exo CP1: -15

Results for CC[n+]1c(/C=C/N(C)c2ccccc2)oc2ccc(F)cc21 ?
Myeloid diff 2: inconclusive; NPR2 activator: -1; GC-A act: 2; Exocytosis inh: -3

How did Cc1c(Cl)ccc2c(C(O)CBr)cc(-c3ccccc3)nc12 (stereo not given) do in these assays?
Myeloid diff 2: inactive; NPR2 activator: -6; GC-A act: 1; Exocytosis inh: 64*; Granule exo CP1: -14

Results for CC1=NOC(=O)/C1=C/c1ccc(-c2ccc(Cl)cc2)o1 ?
Exocytosis inh: 78*; Granule exo CP1: 101*

What do the screens show for `C=CCNCc1ccc(OC)cc1OC`?
NPR2 activator: 0; GC-A act: -1

What do the screens show for `Nn1c(SCC(=O)NC2CCCCC2)nnc1-c1cc(-c2ccc(F)cc2)n[nH]1`?
NPR2 activator: -8; GC-A act: 3

Results for CCCCCc1c(-c2cccc(F)c2)ncn1CCc1ccccc1OC ?
Myeloid diff 2: inactive; NPR2 activator: -9; GC-A act: -1; Exocytosis inh: 56*; Granule exo CP1: 68*

Results for CCOC(=O)C1(CCOc2ccccc2)CCN(Cc2ccccc2O)CC1 ?
Myeloid diff 2: inactive; NPR2 activator: 0; GC-A act: -2; Exocytosis inh: 56*; Granule exo CP1: -13

Results for COC(=O)C(C(C)C)N(Cc1cc(OC)cc(OC)c1)S(=O)(=O)CCl (stereo not given) ?
Myeloid diff 2: inactive; NPR2 activator: -9; GC-A act: -6; Exocytosis inh: 15

How did COc1ccc(C(=O)CCN2CCN(c3ccc(OC)cc3)CC2)cc1 do in these assays?
NPR2 activator: -5; GC-A act: 9; Exocytosis inh: 101*; Granule exo CP1: -4

How did CC(=O)Nc1ccc(/C=N\NC(=O)c2cccc(S(=O)(=O)N(C)C)c2)cc1 do in these assays?
NPR2 activator: 4; GC-A act: 0
